AMA1 RON2 block: disrupts binding of P. falciparum AMA1 to RON2 | 0.2% of 360,000 active | Potency, µM (titrated, usually from 58.2 µM), without a hit: at the top dose activity change, negative = inhibition, hits mostly inhibitors | AlphaScreen AMA1-biotinylated RON2 peptide binding;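 further: potency means the concentration at half of the fitted maximal effect; 0% = vehicle wells and -100% = peptide control; nearly all actives have a fitted effect of over 45% in size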
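AMA1 (3D7) with his tag at 25 nM final met compounds first, then biotinylated RON2 peptide at 25 nM; detection used donor plus acceptor beads, 10 µg/mL apiece, read by AlphaScreen after 30 min at room temperature.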
HCV inhibitor: blocks hepatitis C virus; Huh7.5.1 HCVcc-Cre infection, luciferase reporter, 44 h; Potency, µM (titrated, usually from 41.8 µM), for the others: at the top dose activity change, negative = inhibition, hits mostly inhibitors; 3.4% of 340,000 active; AID 651820; further: potency means the concentration at half of the fitted maximal effect; on the % scale 0 is the no-effect control and ±100 the full control effect
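Reporter virus HCVcc-Cre (~0.5 moi) infects cells exposed to compound; seeding density 1,000 cells/well with 4 h settling beforehand. Luminescence, 15 sec read, taken 44 h post-infection following a 15 min RT substrate incubation.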
Shiga toxin inh: inhibitors of Shiga toxin in Vero cells; 9.2% of 290,000 active; inhibition, % at 38.7 µM; Vero cells, Shiga toxin protein synthesis inhibition reporter; in the data active means inhibition mostly above about 28%, no sharp cut-off; inactive means mostly below about 43%; further: 0% is about no effect
Cycloheximide cs: counter-screen hit for Shiga toxin inhibitors, cycloheximide; max response, %; 12% of 300,000 active; AID 2314; cell reporter, cycloheximide protein synthesis inhibition counterscreen; in the data active means max response mostly above about 13%, no sharp cut-off; inactive means mostly below about 14%; further: read at 38.3 µM for the half of the compounds with a filed dose; 0% is about no effect
Pf growth 48h: P. falciparum growth inhibition at 48 hours (one generation); P. falciparum luciferase growth in erythrocytes, 48 h; Potency, µM (titrated, usually from 28.7 µM), inactives show at the highest dose activity change, negative = inhibition, hits mostly inhibitors; 5.9% of 310,000 active; further: potency means the concentration at half of the fitted maximal effect; on the % scale 0 is the no-effect control and ±100 the full control effect
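Parasite viability was followed by luminescence of a genomically integrated firefly luciferase. Cultures held 0.1% parasitemia at 2% hematocrit (final), incubated under 5% CO2 at 37 C.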
Pf growth 96h: inhibits malaria parasite growth, 96 h. P. falciparum luciferase reporter growth, 96 h. Potency, µM (doses to about 28.7 µM), inactives show at the highest dose activity change, negative = inhibition, most hits filed as inhibitors. 6.9% of 320,000 active; further: potency means the concentration at half of the fitted maximal effect; on the % scale 0 is the no-effect control and ±100 the full control effect
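Two parasite generations (96 h, 37 C, 5% CO2) of compound exposure in infected erythrocytes (0.05% parasitemia, 2% hematocrit). Luciferase-reporter P. falciparum; decreased luminescence indicates inhibited growth, aimed at apicoplast-acting delayed death.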
* = called active by the depositor; i = inactive; ? = inconclusive; nt = no result shown; + = active, no number; ! = not active in a repeat. Most compounds without a hit are left out; they make up all but 21% or so of the library. Unless noted, the call rests on the fitted dose curve; in most records, active means well fitted curve in the direction sought with a large enough effect; inconclusive means small, poorly fitted or top-dose-only effect, or another doubt; inactive means no such curve, though single readings can be large; an effect the other way counts as inactive or inconclusive.

SMILES | AMA1 RON2 block | HCV inhibitor | Shiga toxin inh | Cycloheximide cs | Pf growth 48h | Pf growth 96h
Brc1ccc(-c2nc3c4ccccc4ccn3c2Cc2ccccc2)cc1 | 1.7% | nt | nt | nt | nt | nt
Cc1cccc(OCCC(=O)Nc2ccc(C)c(S(=O)(=O)N3CCOCC3)c2)c1 | 11.7% | 12.6µM* | nt | nt | nt | nt
O=C(Nc1ccccc1-c1ccccc1)C1CCCCC1 | 7.7% | 1.4% | -2.9 | -4.2 | 14.1% | -18.7%
Cc1cc(Cl)ccc1NC(=S)NCCc1ccc(Cl)cc1 | 80.6% | ? | 51.6 | 9.5* | ? | ?
CC(C)CC1NC(=O)c2ccccc2-n2c1nc1ccc(Cl)cc1c2=O (configuration not stated) | nt | 13.4% | nt | nt | nt | nt
Cc1cc(S(=O)(=O)N2CCCC2)ccc1OCC(=O)N1CCC(C(N)=O)CC1 | -7.1% | 4.9% | 11.8 | 1.0 | -5.5% | -7.4%
CCOCCCNC(=O)c1ccc2c(c1)ncn2-c1cccc(C)c1 | -3.0% | ? | -2.6 | 0.8 | -16.8% | 77.1%
Cc1cc(O)c(C2=Nc3ccccc3SC(c3ccc(Cl)cc3)C2)c(=O)o1 (configuration not stated) | 17.1% | ? | 33.9* | 47.9* | 218.4% | 213.1%
CCCCCCCCCCCCCCCC(=O)OCC(COP(=O)(O)OCC[N+](C)(C)C)OC(=O)CCCCCCCCCCCCCCC (configuration not stated) | nt | nt | nt | nt | -4.1% | -11.1%
CCOC(=O)Cn1cnc2c(sc3nc(C)cc(C)c32)c1=O | -2.0% | -1.3% | 16.5 | 20.4* | 3.4% | 21.9%
CCN1CCN(CCNC(=O)c2ccc3c(c2)N(Cc2ccc(F)cc2)C(=O)/C(=C/c2ccccc2)S3)CC1 | ? | ? | -30.0 | -12.1 | 6.57µM* | 2.6%
O=C(Nc1nncs1)c1cccc(S(=O)(=O)N2CCc3ccccc32)c1 | 13.2% | 1.2% | -11.5 | -3.3 | 10.0% | 17.5%
Cc1ccc(Sc2cncc3sc(C(N)=O)cc23)cc1 | nt | nt | 12.8 | 15.9 | nt | nt
N#Cc1c(SCC(=O)OCc2ccccc2)nsc1SCC(=O)OCc1ccccc1 | 27.4% | 15.6% | -8.1 | -3.3 | nt | -10.3%
CN(C)c1ccc2nc3ccc(=[N+](C)C)cc-3sc2c1 | 22.3% | ? | 88.0* | 63.7*! | 0.0067µM* | 0.0067µM*!
CCOc1ccc(N)c(SSc2cc(OCC)ccc2N)c1 | -20.3% | -26.8% | 88.0* | 44.9* | 0.0% | ?
COc1ccc(NC(=O)C2CCCN(S(C)(=O)=O)C2)cc1Cl (configuration not stated) | 15.4% | 12.3% | 8.9 | -0.4 | 12.1% | ?
COc1cccc(C(O)c2nc(-c3ccc4ccccc4c3)cs2)c1 (configuration not stated) | 23.7% | nt | nt | nt | nt | nt
Cc1cc(SCC(=O)c2ccc(O)c(O)c2)n2nc(C)c(-c3ccccc3)c2n1 | 80.0% | 11.2µM* | 19.1 | -1.4 | ? | ?
CCN(C[C@H]1N[C@@](CC)(C(=O)OC)[C@H]2C(=O)N(Cc3ccccc3)C(=O)[C@@H]12)C(=O)NC(C)C | 6.4% | 6.31µM* | nt | nt | nt | nt
CN(C)CCN(C(=O)c1ccc(C(=O)c2ccccc2)cc1)c1nc2cc3c(cc2s1)OCCO3 | -0.2% | 7.4% | 81.1* | 36.4* | 26.9% | 3.3%
C=CCNc1nc(Cl)nc(Nc2cc(Cl)ccc2OC)n1 | -8.4% | -15.4% | -11.4 | -3.1 | -3.7% | -9.8%
Cc1cc(Br)c(NC(=O)COC(=O)C2CCCCC2)c(Br)c1 | -2.5% | 12.8% | nt | nt | nt | nt
Cc1ccc2sc(N(CCCN(C)C)C(=O)c3ccc(S(=O)(=O)N4CCOCC4)cc3)nc2c1C | -2.6% | ? | nt | nt | 13.1µM* | ?
Cc1cc(NC(=O)CN2C(=O)N(C)C3(CCCCC3)C2=O)ccc1Br | 0.1% | ? | nt | nt | ? | -26.1%
SMILES | AMA1 RON2 block | HCV inhibitor | Shiga toxin inh | Cycloheximide cs | Pf growth 48h | Pf growth 96h
Cn1c(=O)c2c(nc(N3CCOCC3)n2C/C=C/c2ccccc2)n(C)c1=O | 3.7% | -9.3% | -6.6 | -3.1 | -5.9% | ?
FC(F)(F)COc1nc(N2CCOCC2)nc(N(c2ccccc2)c2ccccc2)n1 | -9.1% | ? | -2.3 | -0.4 | 3.29µM* | 24.1%
O=C(c1ccccc1)c1cccc(NC(=O)c2ccc(Br)o2)c1 | -25.4% | ? | 94.6 | 39.0* | ? | nt
Cc1ccc(Cl)cc1NC(=S)N(CCCN1CCN(C)CC1)Cc1cccs1 | -19.5% | 6.31µM* | -14.9 | -3.4 | 0.0% | -0.3%
Cc1ccc(CN2CCc3[nH]c(=O)[nH]c(=O)c3C2)cc1 | 5.2% | -11.5% | -5.9 | -3.9 | 1.8% | 1.17µM*
Cn1c(SCC(=O)Nc2ccc3nc(SCC(=O)N4CCCC4)sc3c2)nnc1-c1ccccc1 | -9.3% | -23.3% | -13.8 | -3.2 | 9.28µM* | 3.29µM*
COc1ccc(Nc2cc(C)c3ccccc3n2)cc1 | ? | ? | 103.3* | 41.5* | 5.5% | -17.0%

Screens from PubChem BioAssay.
